# Source: PubChem BioAssay
# Calls of active or inactive are those of the source. Unless noted, the rule behind the calls is not given here.
# Tests used:
# [1] = A549 cell viability effects, profiling panel, calcein-AM fluorescence, 48 h, basal (AID 1162); details: higher = more signal; note: test concentration not given here
# [2] = adipocyte viability effects, profiling panel, cell-based, 3T3-L1 adipocytes, calcein-AM fluorescence, 48 h, basal (AID 1163); details: 3T3-L1 adipocytes viability, higher = more signal; note: test concentration not given here
# [3] = HepG2 cell viability effects, profiling panel, calcein-AM fluorescence, 48 h, basal (AID 1164); details: higher = more signal; note: test concentration not given here
# [4] = MM1S cell viability effects, profiling panel, calcein-AM fluorescence, 48 h, basal (AID 1165); details: higher = more signal;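 note: viability of MM1S multiple myeloma cells under basal unstimulated conditions; test concentration not given here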
# [5] = basal RPMI8226 viability, no added stimulus, profiling panel, cell-based, calcein-AM fluorescence, 48 h, PK04 Diversity Set (AID 1166); details: RPMI8226 myeloma viability, higher = more signal;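 note: cells grown under basal conditions without added stimulus; test concentration not given here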
# [6] = basal HepG2 mitochondrial membrane potential changes, profiling panel, cell-based, JC-1 fluorescence, 24 h, 100 nL compound (AID 1167); details: higher = more signal; note: test concentration not given here
# [7] = basal 3T3-L1 adipocyte mitochondrial potential changes, profiling panel, cell-based, JC-1 fluorescence, 3T3-L1 adipocytes, 24 h, 100 nL compound (AID 1168); details: JC-1 mitochondrial fluorescence, higher = more signal, called active from +8 up or from −8 down; note: test concentration not given here
# [8] = basal RPMI8226 mitochondrial membrane potential changes, profiling panel, cell-based, JC-1 fluorescence, 24 h, 100 nL compound (AID 1169); details: RPMI8226 myeloma, JC-1 mitochondrial potential fluorescence, higher = more signal; note: test concentration not given here
# [9] = basal MM1S mitochondrial membrane potential changes, profiling panel, cell-based, JC-1 fluorescence, 24 h, 100 nL compound (AID 1170); details: higher = more signal; note: test concentration not given here
# [10] = A549 lung cancer cell viability effects, profiling panel, resazurin fluorescence, 24 h, PK04 Diversity Set (AID 1171); details: higher = more signal, called active from +8 up or from −8 down; note: test concentration not given here
# [11] = HepG2 liver cancer cell viability effects, profiling panel, resazurin fluorescence, 24 h, PK04 Diversity Set (AID 1172); details: higher = more signal; note: test concentration not given here
# [12] = basal S. cerevisiae growth modulation, no modifier, primary screen, OD600, strain BY4716, 24 h, basal condition (AID 1173); details: OD600, 24 h, higher = more signal, called active from +8 up or from −8 down
# [13] = MM1S myeloma cell viability, profiling panel, resazurin fluorescence, basal, 24 h, PK04 Diversity Set (AID 1174); details: higher = more signal, called active from +8 up or from −8 down;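 note: MM1S multiple myeloma cell line; test concentration not given here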
# [14] = molecular target: Dihydroorotate dehydrogenase (quinone), mitochondrial (Plasmodium falciparum (isolate 3D7)) (UniProt Q08210); experiment: PfDHODH enzyme inhibitors, primary screen, biochemical, C-terminal His tag, absorbance 600 nm (AID 1175); details: DCIP absorbance 600 nm, higher = more signal, called active from +8 up or from −8 down;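 note: recombinant parasite enzyme with a five histidine tag at its C terminus; test concentration not given here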
# Sequence of Dihydroorotate dehydrogenase (quinone), mitochondrial (Plasmodium falciparum (isolate 3D7)) (Q08210 whole entry, looked up): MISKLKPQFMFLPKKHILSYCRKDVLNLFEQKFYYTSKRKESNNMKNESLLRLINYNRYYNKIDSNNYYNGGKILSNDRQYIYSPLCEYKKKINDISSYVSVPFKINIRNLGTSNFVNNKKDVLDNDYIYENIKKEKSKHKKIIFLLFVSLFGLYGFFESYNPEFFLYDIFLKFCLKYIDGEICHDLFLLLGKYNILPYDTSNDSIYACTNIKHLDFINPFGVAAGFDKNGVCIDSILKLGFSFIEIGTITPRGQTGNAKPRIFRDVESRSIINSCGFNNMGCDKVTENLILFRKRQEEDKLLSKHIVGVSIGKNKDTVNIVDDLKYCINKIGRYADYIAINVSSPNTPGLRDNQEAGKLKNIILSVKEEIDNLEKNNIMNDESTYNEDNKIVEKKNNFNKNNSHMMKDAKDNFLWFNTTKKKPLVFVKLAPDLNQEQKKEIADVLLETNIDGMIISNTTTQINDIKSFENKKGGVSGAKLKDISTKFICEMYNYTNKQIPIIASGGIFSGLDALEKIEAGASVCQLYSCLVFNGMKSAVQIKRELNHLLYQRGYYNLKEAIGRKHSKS
# [15] = P. aeruginosa biofilm formation inhibitors, primary screen, strain PAO1, LB-PBS medium, absorbance 600 nm (AID 1176); note: test concentration not given here; details: P. aeruginosa PAO1 growth/biofilm, A600, 12 h; higher = more signal
# [16] = S. cerevisiae RM11-1a growth modifiers, primary screen, strain RM11-1a, OD600, basal, 24 h (AID 1177); details: OD600, 24 h, higher = more signal, called active from +8 up or from −8 down;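 note: cultures grown under basal conditions with no added stressor; test concentration not given here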
# [17] = E. coli acrAB mutant growth effects, primary screen, E. coli filamentation inducers, strain DRC39, OD650, 24 h (AID 1178); details: higher = more signal, called active from +8 up or from −8 down;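 note: growth measured as culture turbidity by optical density at 650 nm; test concentration not given here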
# [18] = E. coli acrAB mutant growth effects, primary screen, E. coli filamentation inducers, strain DRC39, OD650, 48 h (AID 1179);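 note: screen aims at cell division blockers that make cells filament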; details: E. coli DRC39 delta-acrAB growth, higher = more signal, called active from +8 up or from −8 down
# [19] = RPMI8226 myeloma cell viability, profiling panel, resazurin fluorescence, basal, 24 h, PK04 Diversity Set (AID 1180); details: higher = more signal;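 note: RPMI8826 multiple myeloma cell line at 5000 cells per well; test concentration not given here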
# [20] = molecular target: E3 ubiquitin-protein ligase XIAP (Homo sapiens) (UniProt P98170); experiment: XIAP binders, primary screen, biophysical, small-molecule microarray, fluorescence 635 nm (AID 1181); details: small-molecule microarray binding, higher = more signal;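 note: score merges 667 nm emission and signal to noise over triplicate slides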
# Sequence of E3 ubiquitin-protein ligase XIAP (Homo sapiens) (P98170 whole entry, looked up): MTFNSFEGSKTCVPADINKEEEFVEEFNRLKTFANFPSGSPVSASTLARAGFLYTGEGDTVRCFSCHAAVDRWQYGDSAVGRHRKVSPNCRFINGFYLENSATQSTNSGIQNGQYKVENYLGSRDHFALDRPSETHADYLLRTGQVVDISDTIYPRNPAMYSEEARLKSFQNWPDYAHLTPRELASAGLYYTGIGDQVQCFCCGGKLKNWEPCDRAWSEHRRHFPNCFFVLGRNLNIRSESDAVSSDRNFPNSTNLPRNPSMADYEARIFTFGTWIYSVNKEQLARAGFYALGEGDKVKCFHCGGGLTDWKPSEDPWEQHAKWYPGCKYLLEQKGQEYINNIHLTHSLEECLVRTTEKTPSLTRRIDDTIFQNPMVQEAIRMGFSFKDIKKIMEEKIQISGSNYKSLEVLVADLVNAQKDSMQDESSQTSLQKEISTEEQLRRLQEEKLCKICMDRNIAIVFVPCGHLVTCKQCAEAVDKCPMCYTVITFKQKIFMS
Compound,z-score [1],z-score [2],z-score [3],z-score [4],z-score [5],z-score [6],z-score [7],z-score [8],z-score [9],z-score [10],z-score [11],z-score [12],z-score [13],composite z-score [14],z-score [15],z-score [16],z-score [17],z-score [18],z-score [19],composite z-score [20]
[N-]=[N+]=Nc1ccccc1C[C@]1(C(=O)NCCN2CCOCC2)N=C(c2ccc(OCCCO)cc2)O[C@H]1c1ccccc1N=[N+]=[N-],0.0861,0.784,-0.111,-2.41,-1.2,1.23,1.27 (inactive),-1,-0.571,-2.47 (inactive),-1.31,-4.84 (inactive),-1.83 (inactive),-0.695 (inactive),-0.596 (inactive),-0.505 (inactive),-0.0345 (inactive),1.31 (inactive),-2.13,0.0402
COC(=O)[C@@]1(Cc2ccccc2)[C@H]2c3cc(C(=O)N(C)C)n(Cc4ccc(O)c(OC)c4)c3C[C@H]2CN1C(=O)c1ccccc1,-0.927,1.68,0.0419,-0.494,-1.26,2.19,-0.485 (inactive),-0.671,-1.47,0.349 (inactive),0.563,1.12 (inactive),0.301 (inactive),-2.88 (inactive),1.47 (inactive),0.458 (inactive),-0.846 (inactive),0.202 (inactive),-1.24,0.0422
Cc1ccc(C(C)CC(O)C2C=CC3C(=O)N(Cc4ccccc4)C(=O)C3N2n2cnnc2)o1 (stereo not given),-0.732,-0.126,-0.705,-0.427,-1.63,-0.254,-1.24 (inactive),-0.168,1.24,-1.34 (inactive),-1.13,-9.36 (active),-0.817 (inactive),-0.101 (inactive),0.368 (inactive),-1.4 (inactive),-1.46 (inactive),-1.22 (inactive),-0.841,0.263
Cc1ccc(S[C@]2(C(=O)NCC(C)C)CC(=O)N(C3CCCCC3)[C@@H]2c2ccc(CO)cc2I)cc1,-0.62,-0.395,-0.885,-3.28,-3.46,0.752,0.49 (inactive),-0.947,0.0655,1.3 (inactive),0.33,-1.05 (inactive),0.0989 (inactive),-0.0804 (inactive),-0.81 (inactive),-0.115 (inactive),0.12 (inactive),0.598 (inactive),-0.693,-0.0559
COCCCNC(=O)[C@]1(Cc2ccccc2)N=C(c2ccc(OCCCO)cc2)O[C@@H]1c1ccccc1N=[N+]=[N-],-1.8,1.77,-1.47,-1.78,-4.29,1.29,0.235 (inactive),-1.1,-1.73,-1.09 (inactive),0.0754,-1.75 (inactive),-2.61 (inactive),0.828 (inactive),-0.674 (inactive),-0.355 (inactive),1.27 (inactive),0.642 (inactive),-2.73,-0.02
Cc1ccc(S[C@]2(C(=O)NCCN3CCOCC3)CC(=O)N(C3Cc4ccccc4C3)[C@@H]2c2ccc(CO)cc2)cc1,-0.215,-0.143,-0.619,-0.0655,0.0047,0.699,0.242 (inactive),0.794,-0.0188,0.665 (inactive),-0.211,0.884 (inactive),-0.209 (inactive),0.408 (inactive),0.0435 (inactive),0.948 (inactive),0.435 (inactive),0.337 (inactive),-0.109,-0.0282
O=C1c2ccccc2[C@](Cc2ccccc2I)(C(=O)NCC(F)(F)F)[C@H](c2ccc(CO)cc2)N1Cc1ccccc1,0.535,0.489,0.43,-0.441,-1.67,-0.0706,-0.0813 (inactive),-0.332,-0.645,1.1 (inactive),0.846,-0.895 (inactive),-0.277 (inactive),-0.537 (inactive),-0.0344 (inactive),0.0123 (inactive),0.496 (inactive),1.07 (inactive),0.675,-0.0962
C=CCC(OC(C)=O)[C@@H]1[C@@H](N(Cc2ccc(-c3ccccc3)cc2)C(=O)Cc2ccc(OC)cc2)c2cc(OCCCO)ccc2N1C(=O)c1ccc(-c2ccccc2)cc1 (stereo not given in full),0.817,0.397,1.3,0.366,0.368,3.34,0.269 (inactive),0.298,0.494,1.21 (inactive),0.192,-1.13 (inactive),0.833 (inactive),-0.0887 (inactive),-0.24 (inactive),-0.754 (inactive),1.57 (inactive),0.807 (inactive),0.989,0.233
COc1ccc([Si](C)(C)[C@@H]2[C@@H](CCO)O[C@]3(C(=O)N(Cc4cccc(N5C(=O)COc6ccccc65)c4)c4ccccc43)[C@H]2C)cc1,-2.03,0.574,-4.17,-2.95,-4.16,-0.527,0.351 (inactive),-1.09,-1.7,-2.6 (inactive),-2.07,0.967 (inactive),-3.29 (inactive),0.737 (inactive),1.3 (inactive),4.05 (inactive),0.775 (inactive),0.295 (inactive),-3.26,0.0424
CCOC(=O)C[C@H]1[C@H](OC(=O)c2cc3ccccc3oc2=O)[C@@H](NC(=O)c2ccc3ccccc3n2)c2cc(OCCCO)ccc2N1C(=O)c1ccc2ccccc2n1,0.513,1.27,0.717,-0.255,-0.719,0.082,-0.33 (inactive),-0.115,1.17,-0.82 (inactive),0.165,-0.535 (inactive),0.35 (inactive),0.315 (inactive),-0.766 (inactive),-0.361 (inactive),1.72 (inactive),0.627 (inactive),-0.594,0.035
Cc1ccccc1C(O)C1C=CC2C(=O)N(C)C(=O)C2N1Nc1ccc([N+](=O)[O-])cc1[N+](=O)[O-] (stereo not given),0.544,-0.729,0.839,-1.04,-0.582,-1.57,-1.15 (inactive),-0.0251,-1.09,-0.372 (inactive),-0.138,1.09 (inactive),-0.729 (inactive),-0.286 (inactive),0.186 (inactive),0.446 (inactive),-0.456 (inactive),-0.401 (inactive),-0.963,-0.0172
O=C1NC(=O)C2C1C=CC(C(O)c1ccc3c(c1)OCO3)N2Nc1ccc(Cl)cc1Cl (stereo not given),-0.713,-0.638,-1.22,-2.41,-1.99,-2.87,-0.748 (inactive),-0.103,-0.339,-0.233 (inactive),-0.996,-14 (active),-1.33 (inactive),-0.703 (inactive),1.38 (inactive),-0.101 (inactive),-0.145 (inactive),-2.73 (inactive),-0.93,0.205
O=C1C2C=CC(C(O)c3ccccn3)N(Nc3ccccc3)C2C(=O)N1c1ccccc1 (stereo not given),0.312,-1.46,0.593,0.111,-0.0462,-0.568,-0.467 (inactive),-0.234,-1.11,-0.752 (inactive),0.458,-1.07 (inactive),-0.702 (inactive),1.06 (inactive),0.35 (inactive),0.565 (inactive),-0.562 (inactive),-0.225 (inactive),0.16,0.109
O=C(Nc1cc(Br)ccc1C(=O)NCc1cccc(O)c1)c1ccccc1,-1.71,-0.318,-2.25,-3.11,-2.49,0.386,5.49 (inactive),-0.226,-1.12,-0.326 (inactive),-1.11,-0.887 (inactive),-0.407 (inactive),0.591 (inactive),0.034 (inactive),0.659 (inactive),1.45 (inactive),1.06 (inactive),-0.565,0.41
CC(C)N1CC=CC23O[C@@H]4C=CCOC(=O)[C@@H]4[C@H]2C(=O)N(CCCCCCO)[C@@H]3C1=O (stereo not given in full),0.0698,0.105,-0.684,1.17,0.255,-0.202,-0.109 (inactive),0.0854,-0.249,0.64 (inactive),0.821,0.562 (inactive),-0.581 (inactive),-1.07 (inactive),0.165 (inactive),-0.21 (inactive),0.412 (inactive),0.24 (inactive),0.704,0.0342
COc1cccc(C)c1NC(=O)O[C@H]1[C@H](OC(=O)Nc2ccccc2)[C@H](OC(=O)Nc2ccccc2)[C@@H](OC)O[C@@H]1CO,-1.09,0.93,-1.1,-2.53,-2.81,0.321,0.306 (inactive),-1.1,0.268,-2.57 (inactive),-1.22,0.803 (inactive),-2.2 (inactive),0.111 (inactive),0.565 (inactive),0.673 (inactive),0.462 (inactive),-0.358 (inactive),-1.65,0.0744
C=CCNC(=O)[C@@H]1[C@H]2C(=O)O[C@H](c3ccccc3)[C@H](c3ccccc3)N2[C@H](c2ccc(O)cc2)[C@@]12C(=O)Nc1ccc(C#CCCO)cc12,0.47,0.79,-0.168,-0.21,-0.719,-0.931,-0.296 (inactive),-0.456,-0.388,1.01 (inactive),0.917,-0.599 (inactive),0.343 (inactive),-0.489 (inactive),-0.212 (inactive),-0.769 (inactive),0.883 (inactive),-0.582 (inactive),1.32,-0.377
C=CCOc1ccc([C@@H]2CC=C(C(=O)OCC)[C@H](c3cccc(Br)c3)N2S(=O)(=O)c2ccc(C)cc2)cc1,0.954,0.261,-0.508,0.394,-0.455,4.43,0.392 (inactive),-0.957,-0.0677,-0.924 (inactive),-0.696,0.465 (inactive),0.262 (inactive),-1.92 (inactive),0.285 (inactive),-0.897 (inactive),-0.273 (inactive),1.05 (inactive),-0.155,-0.258
